{
  "source": "PubChem BioAssay (EPA / NIEHS)",
  "note": "Calls of active or inactive are those of the source. How the source made its calls: active means hit-call score of the fitted dose curve at least 0.9, where 1 is the maximum; inactive means score below 0.9.",
  "data": [
    {"read-out": "Thrombomodulin, THBD (gene 7056)", "assay": "BSK_3C_Thrombomodulin: BioMAP Diversity Plus: 3C Assay for Thrombomodulin Biomarker Activity (AID 2283029)", "details": "primary human endothelial cells (HUVEC); actives raise or lower the signal", "method": "BSK_3C is a cell-based, multiplexed-readout assay that uses umbilical vein endothelium, a human vascular primary cell, with measurements taken at 24 hours after chemical dosing in a 96-well plate.BSK_3C_Thrombomodulin is an assay component measured in the BSK_3C assay. It measures Thrombomodulin antibody related to regulation of gene expression using ELISA technology.Data from the assay component BSK_3C_Thrombomodulin was analyzed into 1 assay endpoint. This assay endpoint, BSK_3C_Thrombomodulin, was analyzed with bidirectional fitting relative to DMSO as the negative control and baseline of activity. Using a type of binding reporter, gain or loss-of-signal activity can be used to understand changes in the signaling as they relate to the gene THBD. Furthermore, this assay endpoint can be referred to as a primary readout, because this assay has produced multiple assay endpoints where this one serves a signaling function. To generalize the intended target to other relatable targets, this assay endpoint is annotated to the gpcr intended target family, where the subfamily is rhodopsin-like receptor.\nThe levels of cell surface (or secreted, indicated by the prefix \"s\") biomarker endpoints were measured by ELISA. Overt cytotoxicity to cells in confluent adherent cultures (all systems other than the BT system) was assessed by measuring total protein levels using sulforhodamine B (SRB) staining in parallel cultures at the time of biomarker measurements, indicated as SRB endpoints. For proliferation assays for adherent cell types, individual cell types are cultured at sub-confluence and relative cell numbers quantified by SRB staining at time points optimized for each system (48 h: 3C and CASM3C systems; 72 h: BT and HDF3CGF systems; 96 h: SAg system). SRB was performed by staining cells with 0.1% SRB after fixation with 10% TCA and reading wells at 560 nm.Viability and proliferation of PBMC (T cells) was quantified by Alamar Blue reduction for the SAg and BT systems. For PBMC viability (referred to as PBMC Cytotoxicity within the assay endpoint names), cells were plated (75,000/well in a 96-well plate) and then chemical samples added for 1 h before addition of activators, SEB and TSST-1 (20 ng/mL final concentration each). Cells were incubated for 90 h. Then, Alamar Blue (20 uL/well) (Invitrogen, Cat DAL1100) was added for 6 h, and the plates were read with a fluorescence microplate reader at 546/580 nm (excitation/emission). For PBMC proliferation, cells were plated and activated as above but incubated for only 16 h prior to addition of Alamar Blue. Plates were read after 6 h.", "values": [
      {"compound": "CSC(=O)c1c(C(F)F)nc(C(F)(F)F)c(C(=O)SC)c1CC(C)C", "outcome": "inactive"},
      {"compound": "COCc1cnc(C2=NC(C)(C(C)C)C(=O)N2)c(C(=O)O)c1", "note": "(stereo not given)", "outcome": "inactive"},
      {"compound": "COCC(C)N(C(=O)CCl)c1c(C)csc1C", "note": "(stereo not given)", "outcome": "inactive"},
      {"compound": "CS(=O)(=O)c1cc(C(F)(F)F)ccc1C(=O)c1cnoc1C1CC1", "outcome": "inactive"},
      {"compound": "CCOc1nc(C(Cl)(Cl)Cl)ns1", "outcome": "inactive"},
      {"compound": "CCNC(=O)NC(=O)C(C#N)=NOC", "outcome": "inactive"},
      {"compound": "Clc1cccc(C(Cl)(Cl)Cl)n1", "outcome": "inactive"},
      {"compound": "CNC(=O)Oc1cccc2ccccc12", "outcome": "inactive"},
      {"compound": "COc1ccc(-c2ccccc2)cc1NNC(=O)OC(C)C", "outcome": "inactive"},
      {"compound": "Cc1c(COC(=O)[C@@H]2[C@H](/C=C(\\Cl)C(F)(F)F)C2(C)C)cccc1-c1ccccc1", "AC50": "4.98 µM (active)"},
      {"compound": "CCSC(=O)N1CCCCCC1", "outcome": "inactive"},
      {"compound": "Clc1nc(Cl)nc(Nc2ccccc2Cl)n1", "outcome": "inactive"},
      {"compound": "COCC(=O)N(c1c(C)cccc1C)C(C)C(=O)OC", "note": "(stereo not given)", "outcome": "inactive"},
      {"compound": "COP(=O)(OC)O/C(C)=C/C(=O)N(C)C", "outcome": "inactive"},
      {"compound": "Cc1ccc(N=CN(C)C=Nc2ccc(C)cc2C)c(C)c1", "AC50": "20 µM (active)"},
      {"compound": "COc1cc(OC)nc(NC(=O)NS(=O)(=O)c2ncccc2OCC(F)(F)F)n1", "outcome": "inactive"},
      {"compound": "O=c1n(Cl)c(=O)n(Cl)c(=O)n1Cl", "outcome": "inactive"},
      {"compound": "Nc1c(Cl)c(F)nc(OCC(=O)O)c1Cl", "outcome": "inactive"},
      {"compound": "COC(=O)c1c(C(F)F)nc(C(F)(F)F)c(C2=NCCS2)c1CC(C)C", "outcome": "inactive"},
      {"compound": "CCCCC(O)(Cn1cncn1)c1ccc(Cl)cc1Cl", "note": "(stereo not given)", "outcome": "inactive"},
      {"compound": "CO/N=C(/C1=NOCCO1)c1ccccc1Oc1ncnc(Oc2ccccc2Cl)c1F", "outcome": "inactive"},
      {"compound": "CC(C)NC(=O)N1CC(=O)N(c2cc(Cl)cc(Cl)c2)C1=O", "outcome": "inactive"},
      {"compound": "O=C(Nc1ccccc1-c1ccc(Cl)cc1)c1cccnc1Cl", "outcome": "inactive"},
      {"compound": "N#CN=C1SCCN1Cc1ccc(Cl)nc1", "outcome": "inactive"},
      {"compound": "Cc1cnc(C2=NC(C)(C(C)C)C(=O)N2)c(C(=O)O)c1", "note": "(stereo not given)", "outcome": "inactive"},
      {"compound": "OC(c1ccc(Cl)cc1)(c1ccc(Cl)cc1)C(Cl)(Cl)Cl", "AC50": "0.258 µM (active)"},
      {"compound": "CC1(C)CCC(=Cc2ccc(Cl)cc2)C1(O)Cn1cncn1", "note": "(stereo not given)", "outcome": "inactive"},
      {"compound": "Nc1cnn(-c2ccccc2)c(=O)c1Cl", "outcome": "inactive"},
      {"compound": "CC(C)N1C(=O)c2ccccc2NS1(=O)=O", "outcome": "inactive"},
      {"compound": "Nc1c(Cl)c(Cl)nc(C(=O)O)c1Cl", "outcome": "inactive"},
      {"compound": "CS(=O)(=O)c1ccc(C(=O)C2C(=O)CCCC2=O)c([N+](=O)[O-])c1", "outcome": "inactive"},
      {"compound": "CC(C)(C)C(=O)C(Oc1ccc(Cl)cc1)n1cncn1", "note": "(stereo not given)", "outcome": "inactive"},
      {"compound": "C=CCOC(=O)C(C)(C)OC(=O)c1cc(-n2c(=O)cc(C(F)(F)F)n(C)c2=O)ccc1Cl", "outcome": "inactive"},
      {"compound": "CC1(C)C(C=C(Cl)Cl)C1C(=O)OC(C#N)c1cccc(Oc2ccccc2)c1", "note": "(stereo not given)", "outcome": "inactive"},
      {"compound": "COC(=O)N(C(=O)N1CO[C@@]2(C(=O)OC)Cc3cc(Cl)ccc3C2=N1)c1ccc(OC(F)(F)F)cc1", "outcome": "inactive"},
      {"compound": "Cc1cc(C)nc(Nc2ccccc2)n1", "outcome": "inactive"},
      {"compound": "COP(=S)(OC)SCn1nnc2ccccc2c1=O", "outcome": "inactive"},
      {"compound": "CCCC(=NOCC)C1=C(O)CC(CC(C)SCC)CC1=O", "note": "(stereo not given)", "outcome": "inactive"},
      {"compound": "CCNP(=S)(OC)O/C(C)=C/C(=O)OC(C)C", "note": "(stereo not given)", "outcome": "inactive"},
      {"compound": "CCN(CC)C(=O)C(C)Oc1cccc2ccccc12", "note": "(stereo not given)", "outcome": "inactive"}
    ]}
  ]
}
